In PubChem BioAssay (NCI):
About 79,000 compounds went through this panel and 15% of them were active in at least one assay; those are over-represented in the sample as a whole. Activity calls are given as the source filed them. Rule as the data show it: active = growth inhibition above about 70%; inactive = the rest.

What was measured:
[1] = NCI Yeast Anticancer Drug Screen. Data for the wt1 strain (AID 149);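 also: 0% = growth of vehicle-treated wt1 cultures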; details: S. cerevisiae wt1 strain (SPY 50644) growth inhibition, active compounds read high
Summary of the method: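 wt1 yeast, compound-treated; % growth inhibition vs vehicle control.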

[2] = NCI Yeast Anticancer Drug Screen. Data for the rad50EPP+ strain (AID 151);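 also: 0% = growth of vehicle-treated control cultures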; details: S. cerevisiae rad50 mutant strain, active compounds read high
Summary of the method: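 Yeast strain carrying rad50 alteration (rad50EPP+) exposed to compounds; growth inhibition measured relative to vehicle-treated controls.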

[3] = NCI Yeast Anticancer Drug Screen. Data for the rad50 strain (AID 155);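 also: 0% = growth of vehicle-only cultures of the same strain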; details: S. cerevisiae rad50 strain growth inhibition, active compounds read high
Summary of the method: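 Genetically altered yeast (DNA repair pathway); compound treatment; growth inhibition vs vehicle ctrl.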

[4] = NCI Yeast Anticancer Drug Screen. Data for the mec2-1 strain (AID 157); details: S. cerevisiae mec2-1 strain, active compounds read high
Summary of the method: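 mec2-1 yeast strain, carrying an alteration in DNA damage repair or cell cycle control, was exposed to compounds; growth inhibition was measured relative to vehicle-treated controls.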

[5] = NCI Yeast Anticancer Drug Screen. Data for the rad14 strain (AID 159);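 also: 0% = growth of vehicle-treated control cultures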; details: S. cerevisiae rad14 strain growth inhibition, active compounds read high
Summary of the method: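 Test compounds were applied to a repair-deficient yeast strain. Its growth was then compared with that of cultures given vehicle alone, and inhibition was expressed relative to those controls.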

[6] = NCI Yeast Anticancer Drug Screen. Data for the sgs1 mgt1 strain (AID 161);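 also: 0% = growth of cultures given vehicle only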; details: S. cerevisiae sgs1 mgt1 strain, active compounds read high
Summary of the method: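 This yeast growth screen uses a strain with defined DNA-repair lesions; compound-treated growth is compared with vehicle-treated growth.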

[7] = NCI Yeast Anticancer Drug Screen. Data for the CLN2oe strain (AID 163);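 also: 0% = growth of vehicle-only control cultures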; details: S. cerevisiae CLN2oe strain, active compounds read high
Summary of the method: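 Yeast cells carrying a defined cell-cycle control alteration were exposed to test compounds. Growth inhibition was scored against vehicle-treated control cultures.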

[8] = NCI Yeast Anticancer Drug Screen. Data for the cln2 rad14 strain (AID 165);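 also: 0% = growth equal to vehicle treated cultures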; details: S. cerevisiae cln2 rad14 strain, active compounds read high
Summary of the method: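 Yeast carrying cln2 and rad14 alterations (cell cycle control and DNA damage repair) were exposed to compounds. Growth inhibition was measured against vehicle-treated controls.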

[9] = NCI Yeast Anticancer Drug Screen. Data for the bub3 strain (AID 167); details: S. cerevisiae bub3 mutant strain, active compounds read high
Summary of the method: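 Yeast carrying a defined mutation is treated with each compound, and growth is compared with that of vehicle-exposed cells to give inhibition.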

[10] = NCI Yeast Anticancer Drug Screen. Data for the wt2 strain (AID 169);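 also: 0% = growth of vehicle-treated yeast cultures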; details: S. cerevisiae wt2 strain growth inhibition, active compounds read high
Summary of the method: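 Yeast cells were exposed to test compounds, and growth inhibition was measured relative to vehicle-treated controls.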

[11] = NCI Yeast Anticancer Drug Screen. Data for the mlh1 strain (AID 171);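 also: 0% = growth of vehicle-treated control cultures of the same strain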; details: S. cerevisiae mlh1 strain growth inhibition, active compounds read high
Summary of the method: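 Yeast carrying a defined genetic alteration in DNA damage repair or cell cycle control were exposed to test compounds. Growth inhibition was measured relative to vehicle-treated controls.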

[12] = NCI Yeast Anticancer Drug Screen. Data for the sgs1 strain (AID 173);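 also: 0% = growth of vehicle-only control cultures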; details: S. cerevisiae sgs1 mutant, active compounds read high
Summary of the method: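 Yeast mutant strains carrying defined defects in DNA damage repair or cell cycle control were exposed to test compounds. Growth inhibition was scored against vehicle-treated controls.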

[13] = NCI Yeast Anticancer Drug Screen. Data for the mlh1 rad18 strain (AID 175); details: S. cerevisiae mlh1 rad18 strain growth inhibition, active compounds read high
Summary of the method: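 Growth inhibition of the yeast strain was measured after compound exposure and expressed relative to vehicle-treated controls. The strain carries defined defects in DNA damage repair.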

[14] = NCI Yeast Anticancer Drug Screen. Data for the rad18 strain (AID 177); details: S. cerevisiae rad18 mutant growth inhibition, active compounds read high
Summary of the method: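 Yeast carrying a defined DNA damage repair alteration were exposed to compounds. Growth inhibition was expressed relative to vehicle-treated controls.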

[15] = NCI Yeast Anticancer Drug Screen. Data for the mgt1 strain (AID 153); details: S. cerevisiae mgt1 mutant growth inhibition, active compounds read high
Summary of the method: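 Yeast mgt1 strain (DNA repair/cell-cycle alteration panel) exposed to compounds; growth inhibition measured relative to vehicle-treated controls.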

[16] = at 5.0 µM (retest, dose inferred, filed as 0.5)
[17] = at 50.0 µM (retest, dose inferred, filed as 5.0)

Measured: growth inhibition

Cc1cc(NC(=S)SCc2ccc(Cl)cc2)ccc1Cl
active: [1]; at 33.0 µM 98% | [1]; at 100.0 µM 98% | [2]; at 11.0 µM 92% | [2]; at 33.0 µM 99% | [2]; at 100.0 µM 99% | [3]; at 33.0 µM 97% | [3]; [17] 96% | [3]; at 50.0 µM 90.5% | [3]; at 100.0 µM 95% | [4]; at 33.0 µM 98% | [4]; [17] 97% | [4]; at 50.0 µM 92.5% | [4]; at 100.0 µM 98% | [5]; at 33.0 µM 99% | [5]; at 100.0 µM 98% | [6]; [17] 98% | [6]; at 50.0 µM 91.8% | [7]; at 33.0 µM 98% | [7]; at 100.0 µM 98% | [8]; [17] 95% | [8]; at 50.0 µM 90.5% | [9]; at 33.0 µM 99% | [9]; [17] 98% | [9]; at 50.0 µM 91.6% | [9]; at 100.0 µM 98% | [10]; at 33.0 µM 98% | [10]; at 100.0 µM 99% | [11]; at 33.0 µM 98% | [11]; at 100.0 µM 98% | [12]; at 33.0 µM 98% | [12]; at 100.0 µM 98% | [13]; [17] 96% | [13]; at 50.0 µM 90.6% | [14]; at 33.0 µM 98% | [14]; at 100.0 µM 96%
inactive: [1]; at 1.2 µM 11% | [1]; at 3.7 µM 24% | [1]; at 11.0 µM 63% | [2]; at 1.2 µM 3% | [2]; at 3.7 µM 29% | [3]; at 1.2 µM 12% | [3]; at 3.7 µM 10% | [3]; [16] 24% | [3]; at 11.0 µM 44% | [4]; at 1.2 µM -3% | [4]; at 3.7 µM 6% | [4]; [16] 0% | [4]; at 11.0 µM 29% | [5]; at 1.2 µM -4% | [5]; at 3.7 µM 22% | [5]; at 11.0 µM 46% | [6]; [16] 43% | [7]; at 1.2 µM -3% | [7]; at 3.7 µM 15% | [7]; at 11.0 µM 44% | [8]; [16] 29% | [9]; at 1.2 µM -4% | [9]; at 3.7 µM -8% | [9]; [16] 48% | [9]; at 11.0 µM 49% | [10]; at 1.2 µM -5% | [10]; at 3.7 µM 20% | [10]; at 11.0 µM 56% | [11]; at 1.2 µM -17% | [11]; at 3.7 µM -8% | [11]; at 11.0 µM 27% | [12]; at 1.2 µM -9% | [12]; at 3.7 µM -22% | [12]; at 11.0 µM 38% | [13]; [16] 11% | [14]; at 1.2 µM 13% | [14]; at 3.7 µM 35% | [14]; at 11.0 µM 69%

Oc1ccc(Br)cc1C=Nc1cccc(C(F)(F)F)c1
inactive: [1]; at 1.2 µM -2% | [1]; at 3.7 µM -7% | [1]; at 11.0 µM 9% | [15]; at 1.2 µM -2% | [15]; at 3.7 µM 21% | [3]; at 1.2 µM -28% | [3]; at 3.7 µM -20% | [3]; [16] 16% | [3]; at 11.0 µM 32% | [4]; at 1.2 µM 3% | [4]; at 3.7 µM -7% | [4]; [16] -17% | [4]; at 11.0 µM 59% | [5]; at 1.2 µM 6% | [5]; at 3.7 µM 13% | [6]; [16] 1% | [6]; [17] 63% | [7]; at 1.2 µM -4% | [7]; at 3.7 µM -1% | [7]; at 11.0 µM -1% | [7]; at 33.0 µM 1% | [7]; at 100.0 µM 25% | [8]; [16] 28% | [8]; at 50.0 µM 61% | [9]; at 1.2 µM -6% | [9]; at 3.7 µM -1% | [9]; [16] 42% | [9]; at 11.0 µM -5% | [9]; at 33.0 µM 0% | [9]; at 100.0 µM 28% | [10]; at 1.2 µM -1% | [10]; at 3.7 µM -1% | [10]; at 11.0 µM 0% | [10]; at 33.0 µM 10% | [10]; at 100.0 µM 65% | [11]; at 1.2 µM -1% | [11]; at 3.7 µM 17% | [11]; at 11.0 µM 68% | [12]; at 1.2 µM 14% | [12]; at 3.7 µM 10% | [12]; at 11.0 µM 65% | [13]; [16] 48% | [13]; at 50.0 µM 66.9% | [14]; at 1.2 µM -15% | [14]; at 3.7 µM -12% | [14]; at 11.0 µM 16%
active: [1]; at 33.0 µM 91% | [1]; at 100.0 µM 97% | [15]; at 11.0 µM 75% | [15]; at 33.0 µM 96% | [15]; at 100.0 µM 97% | [3]; at 33.0 µM 91% | [3]; [17] 92% | [3]; at 50.0 µM 70.5% | [3]; at 100.0 µM 97% | [4]; at 33.0 µM 97% | [4]; [17] 97% | [4]; at 50.0 µM 85.5% | [4]; at 100.0 µM 97% | [5]; at 11.0 µM 91% | [5]; at 33.0 µM 97% | [5]; at 100.0 µM 97% | [6]; at 50.0 µM 81.7% | [8]; [17] 86% | [9]; [17] 94% | [9]; at 50.0 µM 88.2% | [11]; at 33.0 µM 96% | [11]; at 100.0 µM 97% | [12]; at 33.0 µM 94% | [12]; at 100.0 µM 97% | [13]; [17] 97% | [14]; at 33.0 µM 83% | [14]; at 100.0 µM 97%
